# SENP7 inh: blocks the human protease SENP7; hit rate 1.5% among 330,000; inhibition, % at 5 µM; Q9BQF6; recombinant SENP7, Z-RLRGG-aminoluciferin luminescence, 40 min;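 active = inhibition above about 50% at the single test dose, limit read from the data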;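 note: plate controls were DMSO with enzyme for no effect and no enzyme buffer wells for full effect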
# EBI2 block: blocks human EBI2 receptor beta-arrestin signaling; EBI2 beta-arrestin recruitment, luminescence, 7a,25-OHC stimulated; hit rate 0.81% among 360,000; inhibition, % at 5 µM; P32249; in the data active = inhibition above about 38%;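 note: enzyme fragment complementation signal reports receptor beta-arrestin coupling in cells; 0% = agonist plus DMSO wells and 100% = wells without agonist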
# Target sequence (P32249 whole entry, looked up, the tested form may be a part): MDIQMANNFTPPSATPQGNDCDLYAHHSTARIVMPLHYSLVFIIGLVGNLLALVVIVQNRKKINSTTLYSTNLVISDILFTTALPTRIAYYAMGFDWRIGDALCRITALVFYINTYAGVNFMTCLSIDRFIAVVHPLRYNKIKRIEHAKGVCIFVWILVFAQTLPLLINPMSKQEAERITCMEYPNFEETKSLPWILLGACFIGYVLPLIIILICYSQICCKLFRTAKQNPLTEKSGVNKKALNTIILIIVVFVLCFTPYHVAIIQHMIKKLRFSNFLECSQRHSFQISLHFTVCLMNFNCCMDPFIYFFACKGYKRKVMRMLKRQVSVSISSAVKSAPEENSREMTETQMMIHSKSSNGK
# SENP6 block: SENP6 protease inhibition; Recombinant SENP6 catalytic domain, aminoluciferin luminescence; Q9GZR1; inhibition, % at 10 µM; hit rate 1.8% among 330,000; AID 2599;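 active = inhibition above about 50% at the single tested dose, limit read from the data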;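 note: plate controls were DMSO wells with enzyme for no effect and DMSO wells lacking enzyme for full effect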
# AHR act: human AHR activation. AHR-responsive luciferase reporter cells, luminescence. activation, % at 5 µM. hit rate 2.5% among 320,000. P35869; in the data active = activation above about 47%;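 note: 0% = vehicle wells and 100% = reference agonist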
# SENP8 block-1: blocks human SENP8 cleavage of Nedd8 substrate; Q96LD8; recombinant SENP8, Nedd8 substrate fluorescence; inhibition, % at 20 µM; hit rate 0.64% among 360,000; in the data active = inhibition mostly above about 40%, no sharp cut-off; inactive = mostly below about 27%
# SENP8 block-2: inhibitors of human SENP8 protease; inhibition, % at 10 µM; purified SENP8, Z-RLRGG-aminoluciferin cleavage, luminescence; hit rate 1.2% among 330,000; AID 2540; in the data active = inhibition above about 50%
# SENP8 conf-1: human SENP8 inhibition, confirmed | shares compounds with SENP7 inh | Recombinant SENP8, Z-RLRGG-aminoluciferin luminescence, 60 min | inhibition, % at 12.5 µM | hit rate 40% among 6,200 | AID 488912;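 active = mean inhibition across replicates above about 50%, limit read from the data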
# SENP6 conf: confirmation of human SENP6 protease inhibitors | hit rate 58% among 6,200 | shares compounds with SENP7 inh | recombinant SENP6, Z-RLRGG-aminoluciferin luminescence | inhibition, % at 12.5 µM | AID 488915
# SENP7 confirm: confirmation of human SENP7 protease inhibitors; recombinant SENP7, Z-RLRGG-aminoluciferin luminescence, 40 min; hit rate 69% among 6,200; inhibition, % at 12.5 µM; shares compounds with SENP7 inh
# Casp3 SENP sel: selectivity test for SENP inhibitors: human caspase-3 inhibition; purified caspase-3, Z-DEVD-aminoluciferin luminescence, 60 min; AID 488918; hit rate 60% among 6,200; inhibition, % at 12.5 µM; shares compounds with SENP7 inh;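 active = mean inhibition above about 50%, limit read from the data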;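 note: plate controls were enzyme with DMSO for no effect and wells without caspase-3 for full effect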
# SENP luc ctr: luminescence interference (SENP counter-screen). hit rate 39% among 6,200. inhibition, % at 12.5 µM. shares compounds with SENP7 inh. AID 488919. Pre-incubated SENP8/Z-RLRGG-aminoluciferin, luciferase luminescence interference;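 active = mean inhibition above about 50% when retested at one dose, limit read from the data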;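 note: plate controls were DMSO wells with completed reaction for no effect and substrate without enzyme for full effect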
# SENP8 conf-2: confirmation of human SENP8 protease inhibitors | shares compounds with SENP8 block-1 | purified SENP8, Nedd8-AMC/pro-Nedd8 cleavage fluorescence, 30 min | inhibition, % at 25 µM | hit rate 15% among 1,400 | AID 624319; in the data active = inhibition mostly above about 39%, no sharp cut-off; inactive = mostly below about 34%
# * marks the source's active call; other numbers are inactive results; x = no result shown. Most compounds without a hit are left out; they make up all but 5% or so of the library.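 Rule for the calls, unless noted: active = mean inhibition above about 50% in the one-dose retest (limit read from the data); inactive = the rest.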
SMILES,SENP7 inh,EBI2 block,SENP6 block,AHR act,SENP8 block-1,SENP8 block-2,SENP8 conf-1,SENP6 conf,SENP7 confirm,Casp3 SENP sel,SENP luc ctr,SENP8 conf-2
COc1ccc(C(=O)OCC(=O)c2ccc(Br)s2)c(OC)c1,-4,-3,-2,2,1,3,x,x,x,x,x,x
C=Cn1ccnc1CC(O)c1ccc(OC)cc1 (stereo unspecified),8,5,-17,0,44*,-8,x,x,x,x,x,-6
O=C(Nc1ccc2ncccc2c1)c1cc(Cl)ccc1Cl,-6,-5,-1,-2,7,0,x,x,x,x,x,x
O=[N+]([O-])c1ccccc1N/N=C/c1c[nH]c2ccccc12,79*,28,82*,73*,41*,63*,31,44,96*,30,8,17
N#Cc1ccc(CN2CCN(C(=O)c3ccc(S(=O)(=O)NCc4ccco4)cc3)CC2)cc1,-3,-1,0,0,-1,2,x,x,x,x,x,x
CC1(C(=O)Nc2ccc3c(c2)OCO3)CCN1C(=O)CCc1ccc(Cl)cc1Cl (stereo unspecified),x,-2,x,x,14,x,x,x,x,x,x,x
COc1cc(SC#N)ccc1N=Cc1c(C)[nH]n(-c2ccc(Cl)cc2)c1=O,-2,21,8,16,61*,-14,x,x,x,x,x,12
Cc1cc(C)cc(N=Cc2ccc([N+](=O)[O-])s2)c1,17,10,57*,3,75*,29,14,41,9,-4,-3,83*
O=C(Nc1cccnc1)c1ccc(CN2CCc3ccccc3C2)cc1,-4,-5,-14,12,51*,-9,x,x,x,x,x,34
O=C(Cc1ccc([N+](=O)[O-])cc1)Nc1nnc(C2CC2)s1,-4,1,-11,7,10,-14,x,x,x,x,x,x
Cc1ccc(C(=O)NN2C(=O)C3C4c5ccccc5C(c5ccccc54)C3C2=O)cc1 (stereo unspecified),3,-2,7,2,45*,-4,x,x,x,x,x,17
Oc1cc(NCCN2CCOCC2)cc2cccnc12,64*,-17,74*,2,64*,61*,40,76*,40,95*,4,91*
C=CCOc1ccc(/C=N/NC(=O)CN2CCCCC2)cc1OC,2,-1,5,3,4,-3,x,x,x,x,x,x
COc1cc(C(=O)c2nccc3cc(OC)c(OC)cc23)c([N+](=O)[O-])cc1OC,90*,-23,95*,3,106*,84*,26,56*,24,-1,-5,80*
O=C(NCc1ccccc1F)C1CCCN(C(=O)Nc2ccc(F)cc2)C1 (stereo unspecified),-4,16,-7,0,12,-5,x,x,x,x,x,x
O=[N+]([O-])c1cc(S(=O)(=O)N2CCCC2)ccc1N/N=C/c1ccncc1,8,-12,0,8,47*,0,x,x,x,x,x,20
CC(=O)N(C)c1ccc(NC(=S)Nc2cccc3ccccc23)cc1,47,13,68*,36,-423,59*,-22,-10,3,-3,-1,x
C[C@H]1CN(C2CCCCC2)C(=O)[C@@H]1CC(=O)Nc1ccc(Br)cc1,x,-5,x,x,17,x,x,x,x,x,x,x
COc1ccc(-n2c(Cc3cccn3C)nnc2SCC(=O)Nc2cccc(OC)c2)cc1,0,32,-1,6,4,4,x,x,x,x,x,x
